The text below walks through data of ChEMBL document CHEMBL1961873, “Compounds: GSK PKIS; Assays: Nanosyn kinase panel” (2012).

In one assay the target is Casein kinase I isoform gamma-3 (Homo sapiens) (UniProt Q9Y6M4). Conditions: at 0.1 µM.
Chain of Casein kinase I isoform gamma-3 (Homo sapiens) (Q9Y6M4 whole entry, looked up, canonical isoform): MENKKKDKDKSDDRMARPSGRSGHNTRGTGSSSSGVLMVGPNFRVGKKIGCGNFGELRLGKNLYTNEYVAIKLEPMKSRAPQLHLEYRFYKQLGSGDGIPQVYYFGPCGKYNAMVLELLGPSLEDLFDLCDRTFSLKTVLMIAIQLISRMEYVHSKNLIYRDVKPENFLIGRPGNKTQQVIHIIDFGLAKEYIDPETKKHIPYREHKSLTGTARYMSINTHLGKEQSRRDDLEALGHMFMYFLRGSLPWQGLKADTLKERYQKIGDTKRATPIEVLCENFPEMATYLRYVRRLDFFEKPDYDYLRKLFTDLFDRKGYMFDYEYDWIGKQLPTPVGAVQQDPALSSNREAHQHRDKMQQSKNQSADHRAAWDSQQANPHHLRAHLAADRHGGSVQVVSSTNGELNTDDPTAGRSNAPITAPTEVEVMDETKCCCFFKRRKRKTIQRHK
Regarding `CN(c1ccc(NC(=O)Nc2c(Cl)cccc2Cl)cc1)c1ccnc(Nc2cccc(CS(C)(=O)=O)c2)n1`, the inhibition came to 1.67%.
Turning to `CCS(=O)(=O)c1ccc(OC)c(Nc2ncc(-c3cccc(-c4ccccc4F)c3)o2)c1`, the inhibition is 0.39%.
Turning to `CS(=O)(=O)CCNCc1ccc(-c2ccc3ncnc(Nc4ccc(OCc5ccccc5)c(Br)c4)c3c2)o1`, the inhibition was -0.8%.
`N#Cc1ccc(Oc2nccc(-c3c(-c4ccc(F)cc4)ncn3C3CCNCC3)n2)cc1`: the inhibition was found to be 1.83%.
Turning to `Fc1ccc(-c2ncn(C3CCNCC3)c2-c2ccnc(Oc3ccc4c(c3)OCO4)n2)cc1`, the inhibition was 4.73%.
The same measure, in the same setting: the value for `COc1cc(N2CCN(C(C)C)CC2)ccc1Nc1nc(Nc2ccc(F)cc2C(=O)NC[C@@H](O)CO)c2cc[nH]c2n1` was 2.74%; that for `O=C1NC(=O)C(c2cccc(Cl)c2)=C1Nc1ccc(Cl)c(C(=O)O)c1` was 1.59%; that for `NC(=O)c1cc(-c2ccncc2)cc(-c2ccccc2)c1N` was 4.56%.
The same measure, in the same setting: the value for `CS(=O)(=O)CCNCc1cc(-c2cc3c(Nc4ccc(OCc5cccc(F)c5)c(Cl)c4)ncnc3s2)cs1` was 3.07%; that for `Cc1ccc(C(=O)NC2CCC2)cc1-c1ccc(C(=O)NCC2CC2)cc1` was 2.2%; that for `NC(=O)c1cc(-c2ccc(F)cc2)cc(-c2ccncc2)c1N` was 4.13%.
On to `O=C(Nc1n[nH]c2cc(-c3ccccc3)ccc12)C1CC1`, for which the inhibition came out at 4.39%.
As for `O=C(Nc1n[nH]c2nc(-c3ccc(O)cc3)c(Br)cc12)C1CC1`, the inhibition turned out to be 1.39%.
With `C/C(Nc1ccc(S(N)(=O)=O)cc1)=C1/C(=O)Nc2ccccc21`, the inhibition is -1.23%.
In the case of `O=C1Nc2ccccc2/C1=C/Nc1ccc(-n2cncn2)cc1`, the inhibition was found to be 2.62%.
For the compound `CCc1nccc2c1nc(-c1nonc1N)n2CC`, the inhibition is -0.55%.
Consider `CCN(CC)Cc1ccc(Nc2nccc(-c3cnn4ncccc34)n2)cc1`, for which the inhibition was determined as 0.62%.
As to `Fc1ccc(-c2ncn(C3CCNCC3)c2-c2ccnc(Oc3ccc(F)c(F)c3)n2)cc1`, the inhibition was -0.68%.
With `C[C@@H](Oc1cc(-n2cnc3ccc(OCC4CCN(C)CC4)cc32)sc1C(N)=O)c1ccccc1Cl`, the inhibition was 3.89%.
In the case of `COc1ccc2cc(-c3c(-c4ccncc4)nc(-c4ccc([S+](C)[O-])cc4C)n3C)ccc2c1` (stereo not drawn), the inhibition was -1.01%.
For `CN1CCN(CCCNc2nc3ccc(Oc4ccc(NC(=O)Nc5cc(C(F)(F)F)ccc5F)cc4)cc3[nH]2)CC1`, the inhibition was -3.59%.
`Nc1nccc(-c2c(-c3ccc(F)cc3)ncn2C2CCC(O)CC2)n1` (stereo not drawn): the inhibition was -1.07%.
As to `c1ccc(Oc2ccc(Nc3ncc(-c4ccccc4)o3)cc2)cc1`, the inhibition was -0.2%.
Consider `COc1ccc(-c2ccc3c(NC(=O)C4CC4)n[nH]c3n2)cc1`, for which the inhibition was 1.89%.
Same read-out and setting: the value for `O=C(Nc1n[nH]c2nc(-c3ccco3)ccc12)C1CC1` was -1.28%; that for `CCS(=O)(=O)c1ccc(OC)c(Nc2ncc(-c3ccccc3Cl)o2)c1` was -0.55%.
With `CN(C)c1ccc2c(c1)/C(=C/Nc1ccc(S(N)(=O)=O)cc1)C(=O)N2`, the inhibition came to 0.48%.
For the compound `CN(C)CCCNc1nccc(-c2c(-c3ccc(F)cc3)nn3cc(C(F)(F)F)ccc23)n1`, the inhibition was -3.53%.
Same read-out and setting: the value for `CCC(=O)Nc1ccc(C)c(-c2ccc(C(=O)NCC3CC3)cc2)c1` was 1.58%; that for `NS(=O)(=O)c1ccc(Nc2cc(-c3ccc(O)c(F)c3)n[nH]2)cc1` was -3.13%.
On to `COc1cc2ncn(-c3cc(OCCc4ccccc4)c(C(N)=O)s3)c2cc1OC`, for which the inhibition turned out to be 2.44%.
With `Cc1ccc(C(=O)NC(C)C)cc1-c1ccc(C(=O)NCC2CC2)cc1`, the inhibition was -2.79%.
For the compound `NCc1ccc(-n2c(-c3nonc3N)nc3cnccc32)cc1`, the inhibition was found to be 2.05%.
Take `COc1cc(Nc2ncc3c(C)nc(-c4cccc(C(F)(F)F)c4)n3n2)cc(OC)c1OC`: the inhibition worked out at 2.45%.

For the next assay the target is unchanged. The conditions noted are these: at 1 µM.
Turning to `CN(c1ccc(NC(=O)Nc2c(Cl)cccc2Cl)cc1)c1ccnc(Nc2cccc(CS(C)(=O)=O)c2)n1`, the inhibition was -1.25%.
Same read-out and setting: to `CCS(=O)(=O)c1ccc(OC)c(Nc2ncc(-c3cccc(-c4ccccc4F)c3)o2)c1` belongs 0.12%; to `CS(=O)(=O)CCNCc1ccc(-c2ccc3ncnc(Nc4ccc(OCc5ccccc5)c(Br)c4)c3c2)o1`, -2.02%; to `N#Cc1ccc(Oc2nccc(-c3c(-c4ccc(F)cc4)ncn3C3CCNCC3)n2)cc1`, 5.34%.
As to `Fc1ccc(-c2ncn(C3CCNCC3)c2-c2ccnc(Oc3ccc4c(c3)OCO4)n2)cc1`, the inhibition worked out at 17.9%.
On to `COc1cc(N2CCN(C(C)C)CC2)ccc1Nc1nc(Nc2ccc(F)cc2C(=O)NC[C@@H](O)CO)c2cc[nH]c2n1`, for which the inhibition turned out to be 31.8%.
Take `O=C1NC(=O)C(c2cccc(Cl)c2)=C1Nc1ccc(Cl)c(C(=O)O)c1`: the inhibition stood at 0.02%.
Same read-out and setting: to `NC(=O)c1cc(-c2ccncc2)cc(-c2ccccc2)c1N` belongs 4.47%; to `CS(=O)(=O)CCNCc1cc(-c2cc3c(Nc4ccc(OCc5cccc(F)c5)c(Cl)c4)ncnc3s2)cs1`, 1.92%.
As for `Cc1ccc(C(=O)NC2CCC2)cc1-c1ccc(C(=O)NCC2CC2)cc1`, the inhibition was 2.4%.
As to `NC(=O)c1cc(-c2ccc(F)cc2)cc(-c2ccncc2)c1N`, the inhibition was 2.66%.
As to `O=C(Nc1n[nH]c2cc(-c3ccccc3)ccc12)C1CC1`, the inhibition is 4.52%.
Regarding `O=C(Nc1n[nH]c2nc(-c3ccc(O)cc3)c(Br)cc12)C1CC1`, the inhibition was 4.72%.
For `C/C(Nc1ccc(S(N)(=O)=O)cc1)=C1/C(=O)Nc2ccccc21`, the inhibition was found to be 19.1%.
The same measure, in the same setting: to `O=C1Nc2ccccc2/C1=C/Nc1ccc(-n2cncn2)cc1` belongs 5.16%.
As to `CCc1nccc2c1nc(-c1nonc1N)n2CC`, the inhibition came out at 1.97%.
`CCN(CC)Cc1ccc(Nc2nccc(-c3cnn4ncccc34)n2)cc1`: the inhibition turned out to be 10.6%.
`Fc1ccc(-c2ncn(C3CCNCC3)c2-c2ccnc(Oc3ccc(F)c(F)c3)n2)cc1`: the inhibition stood at 1.74%.
For the compound `C[C@@H](Oc1cc(-n2cnc3ccc(OCC4CCN(C)CC4)cc32)sc1C(N)=O)c1ccccc1Cl`, the inhibition turned out to be 5.6%.
Still for that read-out and setting: to `COc1ccc2cc(-c3c(-c4ccncc4)nc(-c4ccc([S+](C)[O-])cc4C)n3C)ccc2c1` (stereo not drawn) belongs -1.93%; to `CN1CCN(CCCNc2nc3ccc(Oc4ccc(NC(=O)Nc5cc(C(F)(F)F)ccc5F)cc4)cc3[nH]2)CC1`, -4.66%; to `Nc1nccc(-c2c(-c3ccc(F)cc3)ncn2C2CCC(O)CC2)n1` (stereo not drawn), 10.8%.
Same read-out and setting: the value for `c1ccc(Oc2ccc(Nc3ncc(-c4ccccc4)o3)cc2)cc1` was 1.13%; that for `COc1ccc(-c2ccc3c(NC(=O)C4CC4)n[nH]c3n2)cc1` was 2.61%.
As for `O=C(Nc1n[nH]c2nc(-c3ccco3)ccc12)C1CC1`, the inhibition is 0.46%.
In the case of `CCS(=O)(=O)c1ccc(OC)c(Nc2ncc(-c3ccccc3Cl)o2)c1`, the inhibition came out at 0.35%.
Turning to `CN(C)c1ccc2c(c1)/C(=C/Nc1ccc(S(N)(=O)=O)cc1)C(=O)N2`, the inhibition was found to be 0.92%.
Regarding `CN(C)CCCNc1nccc(-c2c(-c3ccc(F)cc3)nn3cc(C(F)(F)F)ccc23)n1`, the inhibition was -1.67%.
`CCC(=O)Nc1ccc(C)c(-c2ccc(C(=O)NCC3CC3)cc2)c1`: the inhibition was found to be 1.61%.
Consider `NS(=O)(=O)c1ccc(Nc2cc(-c3ccc(O)c(F)c3)n[nH]2)cc1`, for which the inhibition was 4.18%.
`COc1cc2ncn(-c3cc(OCCc4ccccc4)c(C(N)=O)s3)c2cc1OC`: the inhibition was 6.34%.
Still for that read-out and setting: the value for `Cc1ccc(C(=O)NC(C)C)cc1-c1ccc(C(=O)NCC2CC2)cc1` was -1.44%; that for `NCc1ccc(-n2c(-c3nonc3N)nc3cnccc32)cc1` was 10.7%.
As for `COc1cc(Nc2ncc3c(C)nc(-c4cccc(C(F)(F)F)c4)n3n2)cc(OC)c1OC`, the inhibition worked out at 4.96%.
